# Laboratory results: the supplement of paper PMC9135407
# Where “and” joins values, the source holds several entries; their conditions need not be identical. Equal entries are not always repeated. Structures can show the parent of a compound that is named as a salt. Out of some 5,800 compounds screened, about 620 (11%) showed activity. For the sample, actives were picked, then their nearest neighbours and some compounds at random. A number with no mark means an inactive call.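 Rule for the calls: active = score above a cut-off or among the top three wells of a plate; in these data no inactive exceeds 0.85.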
# System: primary human hepatic stellate cells (donor 1)
# Test: scaled lipid accumulation score (0 = DMSO-like, 1 = nortriptyline-like); higher = stronger HSC inactivation (lipid re-accumulation), active = hit call of the paper
# Details: 48 h
# [1] = library stock concentration: 1 mM
# [2] = library stock concentration: 3.33 mM
# [3] = library stock concentration: 10 mM
# [4] = library stock concentration: 9 mM
# [5] = library stock concentration: 80 uM
# [6] = library stock concentration: 400 uM
# [7] = library stock concentration: 2 mM
smiles,measurement,setting,value
O=C(CCCC[C@@H]1SC[C@@H]2NC(=O)N[C@@H]21)NCCCC[C@H](NC(=O)CCN1C(=O)C=CC1=O)C(=O)O [3-(N-Maleimidopropionyl)-biocytin],scaled lipid accumulation score,[1],≤ 0
Cc1c(C(=O)Nc2ccc(N3CCC(N4CCOCC4)CC3)c(C#N)c2)cnn1-c1ccc(Cl)cc1,scaled lipid accumulation score,[2],0.756
same,scaled lipid accumulation score,[3],0.699
C[N+]1(C)[C@@H]2C[C@@H](OC(=O)C(O)(c3cccs3)c3cccs3)C[C@H]1[C@@H]1O[C@@H]12 [Tiotropium Bromide hydrate],scaled lipid accumulation score,[2],≤ 0
same,scaled lipid accumulation score,[3],≤ 0
"CCCCC[C@H]1C=C[C@@H]2[C@@H](CC=CCCCC(=O)O1)[C@@H](O)C[C@H]2O [Prostaglandin F2.alpha. 1,15-lactone]",scaled lipid accumulation score,[1],≤ 0
"CCCCC/C=C/C=C1/C=CC(=O)[C@@H]1CCCCCCC(=O)O [15-deoxy-.DELTA.12,14-Prostaglandin A1]",scaled lipid accumulation score,[1],≤ 0
CC(C)C[C@H](NC(=O)CNC(=O)c1cc(Cl)ccc1Cl)B1OC(=O)CC(CC(=O)O)(C(=O)O)O1 (some centres not stated),scaled lipid accumulation score,[2],≤ 0
same,scaled lipid accumulation score,[3],0.118
OCC1OC(n2cnc3c(NC4CCCCC4)ncnc32)C(O)C1O (configuration not stated) [N6-Cyclohexyladenosine],scaled lipid accumulation score,[3],0.037
Cc1cccc(CCN2CCC(C(=O)c3ccc(NS(C)(=O)=O)cc3)CC2)n1 [E-4031 dihydrochloride],scaled lipid accumulation score,[3],≤ 0
Cc1cccc(CCN2CCC(C(=O)c3ccc(NS(C)(=O)=O)cc3)CC2)n1,scaled lipid accumulation score,library stock concentration: 9.9 mM,0.011
Fc1ccc(Cl)cc1-c1nc(Nc2ccncc2)c2nccnc2n1,scaled lipid accumulation score,[3],≤ -0.001
O=C1C=CC(=O)C2=C1C1c3ccccc3C2c2ccccc21,scaled lipid accumulation score,[3],0.953 (active)
O=C1c2ccccc2C(=O)C1c1ccccc1 [Phenindione],scaled lipid accumulation score,,≤ 0
same,scaled lipid accumulation score,[2],≤ 0
same,scaled lipid accumulation score,[4],0.014
same,scaled lipid accumulation score,[3],≤ 0
"CCCCCC(O)C=CC1C2CC(CO2)C1CCCCCCC(=O)O (stereo not drawn) [9,11-methane-epoxy Prostaglandin F1.alpha.]",scaled lipid accumulation score,[1],0.048
O=C(Nc1ccc2c(c1)CCN(Cc1ncn[nH]1)C2)c1ccccc1-c1ccc(C(F)(F)F)cc1,scaled lipid accumulation score,[3],≤ 0
O=C(NC1CCN(CCCCC2(C(=O)NCC(F)(F)F)c3ccccc3-c3ccccc32)CC1)c1ccccc1-c1ccc(C(F)(F)F)cc1 [Lomitapide] [listing 1 of 2 here],scaled lipid accumulation score,[2],1.05 (active)
O=C(NC1CCN(CCCCC2(C(=O)NCC(F)(F)F)c3ccccc3-c3ccccc32)CC1)c1ccccc1-c1ccc(C(F)(F)F)cc1 [Lomitapide] [listing 2 of 2 here],scaled lipid accumulation score,[3],≤ 0
N[C@@H]1CCCN(c2c(/C=C3\SC(=O)NC3=O)cccc2-c2ccccc2)C1,scaled lipid accumulation score,[5],≤ 0
same,scaled lipid accumulation score,[6],≤ 0
same,scaled lipid accumulation score,[7],0.016
same,scaled lipid accumulation score,[2],0.072
same,scaled lipid accumulation score,[3],0.072 and 0.486
"CC(C)(C)c1cc(O)c(C(C)(C)C)cc1O [2,5-Ditertbutylhydroquinone]",scaled lipid accumulation score,library stock concentration: 22.5 mM,0.463
O=C(O)/C=C\C(=O)O.O=C(O)/C=C\C(=O)O.c1cc(CN2CCCCC2)cc(OCCCNc2nc3ccccc3s2)c1 [Zolantidine dimaleate],scaled lipid accumulation score,[3],1.5 (active)
CC(=O)OCC(=O)NCCCOc1cccc(CN2CCCCC2)c1,scaled lipid accumulation score,[3],≤ 0
O=C(O)/C=C\C(=O)O.O=C(O)/C=C\C(=O)O.c1cc(CN2CCCCC2)cc(OCCCNc2nc3ccccc3s2)c1,scaled lipid accumulation score,[3],1.03 (active)
O=C(O)Cc1cccc(OCCCN(Cc2cccc(C(F)(F)F)c2Cl)CC(c2ccccc2)c2ccccc2)c1,scaled lipid accumulation score,[2],≤ 0
same,scaled lipid accumulation score,[3],0.181
CC(=O)OCC(=O)NCCCOc1cccc(CN2CCCCC2)c1 [Roxatidine Acetate HCl],scaled lipid accumulation score,,0.032
same,scaled lipid accumulation score,[2],≤ 0
same,scaled lipid accumulation score,[3],≤ 0
c1ccc2sc(N3CCN(Cc4ccc5c(c4)OCO5)CC3)nc2c1 [2-[1-(4-Piperonyl)piperazinyl]benzothiazole],scaled lipid accumulation score,[3],≤ 0
CC(=O)OCC(=O)NCCCOc1cccc(CN2CCCCC2)c1 [Roxatidine acetate HCl],scaled lipid accumulation score,library stock concentration: 5.7 mM,≤ 0
O=C(O)Cc1cccc(OCCCN(Cc2cccc(C(F)(F)F)c2Cl)CC(c2ccccc2)c2ccccc2)c1 [GW 3965 hydrochloride],scaled lipid accumulation score,[3],≤ -0.001
CCCCCCCCCCCCCCCCCC(=O)N[C@H]1CCOC1=O [N-octadecanoyl-L-Homoserine lactone],scaled lipid accumulation score,[1],≤ 0
CCCCN1C[C@H](O)[C@@H](O)[C@H](O)[C@H]1CO [Miglustat],scaled lipid accumulation score,library stock concentration: 9.1 mM,≤ 0
Nc1nc(Nc2ccccc2)nc2c1ncn2[C@@H]1O[C@H](CO)[C@@H](O)[C@H]1O,scaled lipid accumulation score,[3],≤ 0
Cc1ccc(NC(=O)c2ccc(CN3CCN(C)CC3)cc2)cc1Nc1nccc(-c2cccnc2)n1 [Imatinib (STI571)] [listing 1 of 2 here],scaled lipid accumulation score,[2],0.133
Cc1ccc(NC(=O)c2ccc(CN3CCN(C)CC3)cc2)cc1Nc1nccc(-c2cccnc2)n1,scaled lipid accumulation score,[6],0.022
same,scaled lipid accumulation score,[7],≤ -0.005
same,scaled lipid accumulation score,[3],0.628
Cc1ccc(NC(=O)c2ccc(CN3CCN(C)CC3)cc2)cc1Nc1nccc(-c2cccnc2)n1 [Imatinib (STI571)] [listing 2 of 2 here],scaled lipid accumulation score,[3],0.92 (active)
CS(=O)(=O)O.Cc1ccc(NC(=O)c2ccc(CN3CCN(C)CC3)cc2)cc1Nc1nccc(-c2cccnc2)n1 [Imatinib],scaled lipid accumulation score,[3],0.969 (active)
CS(=O)(=O)O.Cc1ccc(NC(=O)c2ccc(CN3CCN(C)CC3)cc2)cc1Nc1nccc(-c2cccnc2)n1 [Imatinib Mesylate (STI571)],scaled lipid accumulation score,[3],1.1 (active)
Cc1ccc(NC(=O)c2ccc(CN3CCN(C)CC3)cc2)cc1Nc1nccc(-c2cccnc2)n1 [Imatinib Mesylate (STI571)],scaled lipid accumulation score,[2],0.259
CS(=O)(=O)O.Cc1ccc(NC(=O)c2ccc(CN3CCN(C)CC3)cc2)cc1Nc1nccc(-c2cccnc2)n1,scaled lipid accumulation score,[3],1.08 (active)
Cc1cc(-c2ccc(CC(=O)Nc3ccc(-c4cccnc4)cc3)cc2)ccn1,scaled lipid accumulation score,[2],0.089
same,scaled lipid accumulation score,[3],0.262
Cc1ccc(NC(=O)c2ccc(CN3CCN(C)CC3)cc2)cc1Nc1nccc(-c2cccnc2)n1 [Imatinib],scaled lipid accumulation score,[5],≤ 0
same,scaled lipid accumulation score,[6],≤ 0
same,scaled lipid accumulation score,[7],0.049
CCCCC/C=C\C/C=C\C/C=C\CCCCCCC(=O)O [Dihomo-gamma-linolenic acid],scaled lipid accumulation score,[1],≤ -0.021
CCCCC/C=C\C/C=C\C/C=C\CCCCCCC(=O)O [Dihomo-.gamma.-Linolenic Acid],scaled lipid accumulation score,[1],0.003
CCCCC(CC)COC(=O)CC(C(=O)OCC(CC)CCCC)S(=O)(=O)O (configuration not stated),scaled lipid accumulation score,[3],≤ 0
CCCCC[C@H](O)/C=C/[C@H]1[C@H](O)CC(=O)[C@H]1C/C=C\CCCC(=O)OC(C)C [8-iso Prostaglandin E2 isopropyl ester],scaled lipid accumulation score,[1],≤ 0
CC/C=C\C/C=C\C/C=C\C/C=C\C/C=C\C/C=C\CCC(=O)O[C@H](COCCCCCCCCCCCCCCCC)COP(=O)([O-])OCC[N+](C)(C)C [Docosahexaenoyl PAF C-16],scaled lipid accumulation score,[1],≤ 0
CC/C=C\C/C=C\C/C=C\C/C=C\C/C=C\CCCC(=O)O[C@H](COCCCCCCCCCCCCCCCC)COP(=O)([O-])OCC[N+](C)(C)C [Eicosapentaenoyl PAF C-16],scaled lipid accumulation score,[1],≤ 0
COc1ccc(CCN(C)CCCC(C#N)(c2cc(OC)c(OC)c(OC)c2)C(C)C)cc1OC (configuration not stated),scaled lipid accumulation score,[3],0.616
CCCCC[C@H](O)/C=C/[C@@H]1[C@H]2C[C@@H](CCCCC(=O)O)O[C@H]2C[C@H]1O [6.alpha.-Prostaglandin I1],scaled lipid accumulation score,[1],0.002
C=CCc1ccc(O)c(-c2ccc(O)c(CC=C)c2)c1 [Honokiol],scaled lipid accumulation score,[2],≤ 0
same,scaled lipid accumulation score,[3],0.295
CCCCC[C@@H](O)/C=C/[C@H]1C(=O)C[C@H](O)[C@@H]1CCCCCCCO [Prostaglandin D1 Alcohol],scaled lipid accumulation score,[1],≤ 0
CC(=O)CCCCn1cnc2c1c(=O)n(C)c(=O)n2C,scaled lipid accumulation score,[3],≤ 0
Nc1ncnc2c1C(=O)N(c1ccc([C@H]3CC[C@H](CC(=O)O)CC3)cc1)CCO2,scaled lipid accumulation score,[2],≤ -0.009
same,scaled lipid accumulation score,[3],≤ 0
COc1ccc(CCC(C)NC2CC(C)(C)NC(C)(C)C2)cc1 (configuration not stated),scaled lipid accumulation score,[3],0.998 (active)
COc1ccc(CNCc2cccc3ccccc23)cc1,scaled lipid accumulation score,[2],0.023
same,scaled lipid accumulation score,[3],0.491
CC(/C=C/c1cccc(Oc2ccc(F)cc2)c1)N(O)C(N)=O (configuration not stated),scaled lipid accumulation score,[3],0.544 and 0.071
C[C@@H]1C[C@H]2[C@@H]3CCC4=CC(=O)C=C[C@]4(C)[C@@]3(F)[C@@H](O)C[C@]2(C)[C@H]1C(=O)CO,scaled lipid accumulation score,[3],≤ 0
Cc1cc(C)cc(OCC2CNC(=O)O2)c1 (configuration not stated) [Metaxalone],scaled lipid accumulation score,[4],≤ 0
same,scaled lipid accumulation score,[3],≤ -0.023
COc1ccc2nc3cc(Cl)ccc3c(Nc3cc(CN4CCCC4)c(O)c(CN4CCCC4)c3)c2n1,scaled lipid accumulation score,[3],0.065
N=C(N)NC(=N)N1CCOCC1,scaled lipid accumulation score,[3],≤ 0
N=C(N)NC(=N)N1CCOCC1 [Moroxydine HCl],scaled lipid accumulation score,[2],0.051
same,scaled lipid accumulation score,library stock concentration: 9.6 mM,≤ -0.006
same,scaled lipid accumulation score,[3],≤ 0
CCN(CC)CCCCNc1ncc2cc(-c3c(Cl)cccc3Cl)c(NC(=O)NC(C)(C)C)nc2n1 [listing 1 of 2 here],scaled lipid accumulation score,[3],1.41 (active)
CCN(CC)CCOc1ccc(Nc2ncc3cc(-c4c(Cl)cccc4Cl)c(=O)n(C)c3n2)cc1,scaled lipid accumulation score,[3],0.416
CCN(CC)CCCCNc1ncc2cc(-c3c(Cl)cccc3Cl)c(NC(=O)NC(C)(C)C)nc2n1 [listing 2 of 2 here],scaled lipid accumulation score,[3],0.999 (active)
CSc1cccc(Nc2ncc3cc(-c4c(Cl)cccc4Cl)c(=O)n(C)c3n2)c1,scaled lipid accumulation score,[2],0.68
same,scaled lipid accumulation score,[3],0.591
